This is an account of results in PubChem BioAssay (NCATS).

The structures appear in SMILES notation. Results filed as inconclusive are left out. The source made the active and inactive calls. Calls follow the shape of the dose curve; as a rule, active = well fitted cell-killing curve with a large enough effect; inconclusive = small, poorly fitted or top-dose-only effect; inactive = flat fitted curve, though single readings scatter.
% is scaled to controls: 0 for no effect and ±100 for the full control effect.

The nature of the test: Cell Viability - LYMP2-016 (AID 984). Also: nearly all actives have a fitted effect of over 55% in size. The following applies: LYMP2-016 lymphoblastoid cell viability, qHTS; series mostly up to 92.2 µM; activity change, negative = cytotoxicity: at the top concentration. The text has this:
NIH Chemical Genomics Center [NCGC]
NIH Molecular Libraries Screening Centers Network [MLSCN]
National Institutes of Environmental Health Sciences [NIEHS]
National Toxicology Program [NTP]
We have developed a 1536-well cell-based assay for quantitative high throughput screening (qHTS) against a number of cell lines to determine in vitro cytotoxicity of small molecules. This particular assay uses a human lymphoblastoid cell line (LYMP2-016) purchased from Coriell Institute for Medical Research.
NCGC Assay Protocol Summary:
The CellTiter-Glo luminescent cell viability assay (Promega) is a homogeneous method to measure the number of viable cells in culture. The end point readout of this assay is based on quantitation of intracellular ATP, an indicator of metabolic activity, using the luciferase reaction. Luciferase catalyzes the oxidation of beetle Luciferin to oxyluciferin and light in the presence of ATP. The luminescent signal is proportional to amount of ATP present.
Using the CellTiter-Glo luminescent cell viability assay, the amount of cellular ATP was measured in the lymphoblastoid cell line with complete culture medium following compound treatment for 24 hours. The assay was performed in opaque white Kalypsys 1536-well plates. In the screen, tetraoctylammonium bromide was used as positive control. Library compounds were measured for their ability to cause acute toxicity in the cell line, as reflected by a decrease in intracellular ATP levels, in a concentration-dependent manner. […] AC50 values were determined from concentration-response data modeled with the standard Hill equation.
qHTS protocol for CellTiter Glo lymphoblastoid cellular assay
[Step] [Parameter] [Value] [Description]
1. Reagent; 5 uL; 2500 lymphoblastoid cells/well
2. Time; 5 hr; 37 C incubation
4. Controls; 23 nL; Tetraoctylammonium bromide 6.4pM to 92 uM
5. Time; 24 hr; 37 C incubation
6. Reagent; 5 uL; CellTiter Glo reagent
7. Time; 30 min; Room Temperature
8. Detection; Luminescence; Viewlux plate reader
Keywords: cell viability, cytotoxicity, lymphoblastoid cell line, luminescence, NTPHTS, NTPHTS_NCGC, NIEHS, DSSTox, MLSMR, MLSCN, NIH Roadmap, qHTS, NCGC
Take `C=CCCCC`: the “activity change, negative = cytotoxicity” value is 0.189% (inactive).

On to `CCCCN(CCO)CCCC`, for which the “activity change, negative = cytotoxicity” value is -5.87% (inactive).

Take `CCCC=O`: the “activity change, negative = cytotoxicity” value was -14.5% (inactive).

For `OC1CCCC1`, the “activity change, negative = cytotoxicity” value was -8.48% (inactive).

`CCCCCCC=O`: the “activity change, negative = cytotoxicity” value was -1.57% (inactive).

`CC(C)C=O`: the “activity change, negative = cytotoxicity” value was -4.78% (inactive).

Turning to `CCCC(C)CO` (stereo not given), the “activity change, negative = cytotoxicity” value was -3.09% (inactive).

As for `Cc1cc(C)cc([N+](=O)[O-])c1`, the “activity change, negative = cytotoxicity” value is -14.5% (inactive).

As to `CCCCCCC(=O)O`, the “activity change, negative = cytotoxicity” value was 1.56% (inactive).

As for `Fc1ccccc1`, the “activity change, negative = cytotoxicity” value is -1.25% (inactive).

Turning to `CCOc1cc(OCC)c(C(C)=O)cc1OCC`, the “activity change, negative = cytotoxicity” value is -2.72% (inactive).

In the case of `O=C(O)CNC(=O)c1ccc([N+](=O)[O-])cc1`, the “activity change, negative = cytotoxicity” value was -0.372% (inactive).

`CN(C)CCCCl`: the “activity change, negative = cytotoxicity” value was -3.16% (inactive).

`Nc1cc(Cl)c([N+](=O)[O-])cc1O`: the “activity change, negative = cytotoxicity” value was -13.2% (inactive).

In the case of `Nc1nc(CC(=O)O)cs1`, the “activity change, negative = cytotoxicity” value is -6.82% (inactive).

Take `Cc1cccc(C(=O)O)c1[N+](=O)[O-]`: the “activity change, negative = cytotoxicity” value is -3.83% (inactive).

Consider `CCC(C)(C)C(=O)O`, for which the “activity change, negative = cytotoxicity” value was -19% (inactive).

As to `C[C@@H]1CC2(OC3C[C@@]4(C)C5=CC[C@H]6C(C)(C)C(O[C@@H]7OC[C@@H](O)[C@H](O)[C@H]7O)CC[C@@]67C[C@@]57CC[C@]4(C)C31)OC(O)C1(C)OC21` (stereo not given in full), the “activity change, negative = cytotoxicity” value was -13.2% (inactive).

Take `CC/C(C)=N/O`: the “activity change, negative = cytotoxicity” value is -0.712% (inactive).

Take `Cc1cccc2cccnc12`: the “activity change, negative = cytotoxicity” value was -6.44% (inactive).

As for `Nc1cccc2c(=O)[nH][nH]c(=O)c12`, the “activity change, negative = cytotoxicity” value is -2.83% (inactive).

Consider `Nc1cccc(O)c1`, for which the “activity change, negative = cytotoxicity” value was -9.15% (inactive).

As for `Cc1ccc2cccnc2c1`, the “activity change, negative = cytotoxicity” value was 5.39% (inactive).

Turning to `CC(=O)Nc1cccc(N)c1`, the “activity change, negative = cytotoxicity” value was -4.21% (inactive).

For the compound `N#CCc1ccccc1[N+](=O)[O-]`, the “activity change, negative = cytotoxicity” value is -2.51% (inactive).

Consider `CC(C)=C1CCC(C)CC1=O` (stereo not given), for which the “activity change, negative = cytotoxicity” value is -0.727% (inactive).

In the case of `Cc1ccc(C(C)(C)C)cc1`, the “activity change, negative = cytotoxicity” value was -4.05% (inactive).

`CNc1ccccc1`: the “activity change, negative = cytotoxicity” value is -6.8% (inactive).

In the case of `Oc1cccc(Nc2ccccc2)c1`, the “activity change, negative = cytotoxicity” value is -6.83% (inactive).

`CC(=O)Nc1ccc(C)cc1`: the “activity change, negative = cytotoxicity” value was -4.23% (inactive).

As to `ClCCl`, the “activity change, negative = cytotoxicity” value was -3.84% (inactive).

On to `C=CCOC(=O)CCCCCCCC`, for which the “activity change, negative = cytotoxicity” value is -5.18% (inactive).

In the case of `O=C(O)/C=C/C(=O)O`, the “activity change, negative = cytotoxicity” value was -0.779% (inactive).

On to `BrC(Br)C(Br)Br`, for which the “activity change, negative = cytotoxicity” value is -8.32% (inactive).

For `O=[N+]([O-])c1c(Cl)cc(Cl)cc1Cl`, the “activity change, negative = cytotoxicity” value was -8.13% (inactive).

As for `S=C([S-])NCCNC(=S)[S-].[Zn+2]`, the “activity change, negative = cytotoxicity” value was -2.2% (inactive).

With `C=Cc1ccccc1C=C`, the “activity change, negative = cytotoxicity” value is 1.7% (inactive).

`O=Cc1ccc(Cl)cc1`: the “activity change, negative = cytotoxicity” value is 3.24% (inactive).

Consider `O=C(O)c1cccc([N+](=O)[O-])c1`, for which the “activity change, negative = cytotoxicity” value was -2.3% (inactive).

Regarding `CO[Si](CCCNCCC[Si](OC)(OC)OC)(OC)OC`, the “activity change, negative = cytotoxicity” value was 3% (inactive).
